Each structure is given as a SMILES string. Values joined by “and” are separate entries in the source; they are usually repeats but may differ in a detail not shown here. Identical values can stand only once. Compounds without any hit were thinned out: in the full panel of roughly 79,000, 15% have a hit. A structure can be active in one record and inactive in another. Active and inactive are the calls of the source. Cut-off read from the data, not from the text of the source: active = growth inhibition above about 70%; inactive = the rest.

Assay [1] in a line: NCI Yeast Anticancer Drug Screen. Data for the rad50 strain (AID 155).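 Note: 0% = growth of vehicle-only cultures of the same strain.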 Conditions: S. cerevisiae rad50 strain growth inhibition, stronger effect = higher value. The gist of the method: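 Compounds were tested on a yeast strain with an engineered DNA damage repair alteration; the reported value is growth inhibition normalised to vehicle treatment.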
Assay [2] can be described thus: NCI Yeast Anticancer Drug Screen. Data for the mec2-1 strain (AID 157). Conditions: S. cerevisiae mec2-1 strain, stronger effect = higher value. The gist of the method: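 Each compound was tested on mec2-1 yeast, a strain altered in DNA damage repair or cell cycle control. Growth inhibition is reported relative to vehicle.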
Assay [3] is described as follows: NCI Yeast Anticancer Drug Screen. Data for the sgs1 mgt1 strain (AID 161).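 Note: 0% = growth of cultures given vehicle only.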 Conditions: S. cerevisiae sgs1 mgt1 strain, stronger effect = higher value. The method, boiled down:
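Test agents were incubated with a DNA-repair-mutant yeast strain. Growth was then read and compared against vehicle-treated controls.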

Assay [4] in a line: NCI Yeast Anticancer Drug Screen. Data for the cln2 rad14 strain (AID 165).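 Note: 0% = growth equal to vehicle treated cultures.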 Particulars: S. cerevisiae cln2 rad14 strain, stronger effect = higher value. The gist of the method:
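Test compounds were added to cln2 rad14 yeast cultures; inhibition of growth was then determined by comparison with vehicle treatment.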

Assay [5] is described as follows: NCI Yeast Anticancer Drug Screen. Data for the bub3 strain (AID 167). Conditions: S. cerevisiae bub3 mutant strain, stronger effect = higher value. The method, boiled down: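 Growth of a checkpoint-deficient yeast mutant is measured after compound exposure. Values represent inhibition relative to vehicle.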
Assay [6] is described as follows: NCI Yeast Anticancer Drug Screen. Data for the mlh1 rad18 strain (AID 175). Particulars: S. cerevisiae mlh1 rad18 strain growth inhibition, stronger effect = higher value. The method, boiled down: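 Inhibition values reflect reduced growth of mutant yeast versus vehicle-treated controls following compound exposure; the mutations affect DNA damage repair.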
The mark [7] stands for this setting: at 5.0 µM (retest, dose inferred, filed as 0.5).
[8] abbreviates: at 50.0 µM (retest, dose inferred, filed as 5.0).

In the case of `CN(C)CCCN=c1c2ccccc2n(O)c2cccc([N+](=O)[O-])c12`, the growth inhibition in assay [1] (setting [7]) is 6% (inactive); in assay [1] (setting [8]) it was 2% (inactive); in assay [1] (at 50.0 µM) it was 72.5% (active); in assay [2] (setting [7]), 23% (inactive); in assay [2] (setting [8]), -4% (inactive); in assay [2] (at 50.0 µM), 26.8% (inactive). In addition, the growth inhibition is 2% (inactive) in assay [3] (setting [7]); -1% (inactive) in assay [3] (setting [8]); 46.9% (inactive) in assay [3] (at 50.0 µM); 11% (inactive) in assay [4] (setting [7]); 8% (inactive) in assay [4] (setting [8]); 22.4% (inactive) in assay [4] (at 50.0 µM). For the same compound, the growth inhibition in assay [5] (setting [7]) was 9% (inactive); in assay [5] (setting [8]), -10% (inactive); in assay [5] (at 50.0 µM), 45.4% (inactive); in assay [6] (setting [7]), 7% (inactive); in assay [6] (setting [8]) it was 6% (inactive); in assay [6] (at 50.0 µM), -31.7% (inactive).

Take `NS(=O)(=O)c1ccc(Nc2c3ccccc3nc3c(C(=O)N4CCN(CCO)CC4)cccc23)cc1`: the growth inhibition in assay [1] (setting [7]) is 61% (inactive); in assay [1] (setting [8]), 61% (inactive); in assay [1] (at 50.0 µM), 38.6% (inactive); in assay [2] (setting [7]), 39% (inactive); in assay [2] (setting [8]), 39% (inactive); in assay [2] (at 50.0 µM), 40.7% (inactive). The growth inhibition in assay [3] (setting [7]) was 60% (inactive); in assay [3] (setting [8]), 60% (inactive); in assay [3] (at 50.0 µM) it was 24.4% (inactive); in assay [4] (setting [7]), 25% (inactive); in assay [4] (setting [8]), 25% (inactive); in assay [4] (at 50.0 µM), 29.9% (inactive). Moreover, the growth inhibition in assay [5] (setting [7]) is 32% (inactive); in assay [5] (setting [8]), 32% (inactive); in assay [5] (at 50.0 µM), 23.9% (inactive); in assay [6] (setting [7]), 30% (inactive); in assay [6] (setting [8]) it was 30% (inactive); in assay [6] (at 50.0 µM), 79.8% (active).

With `CC(=O)NC1C(O)OC(CO)C(OC2OC(CO)C(O)C(O)C2NC(=O)NCCCCCCNC(=O)n2cc(F)c(=O)[nH]c2=O)C1O` (stereo not drawn), the growth inhibition in assay [1] (setting [7]) is 3% (inactive) and 85% (active); in assay [1] (setting [8]), 58% (inactive) and 98% (active); in assay [1] (at 50.0 µM), 43.1% (inactive) and 91.9% (active); in assay [2] (setting [7]) it was -5% (inactive) and 78% (active); in assay [2] (setting [8]), 70% (active) and 99% (active); in assay [2] (at 50.0 µM) it was 72.2% (active) and 93.5% (active). In addition, the growth inhibition was 7% (inactive) and 93% (active) in assay [3] (setting [7]); 81% (active) and 98% (active) in assay [3] (setting [8]); 78.8% (active) and 88.5% (active) in assay [3] (at 50.0 µM); 8% (inactive) and 52% (inactive) in assay [4] (setting [7]); 20% (inactive) and 98% (active) in assay [4] (setting [8]); 24.8% (inactive) and 63.7% (inactive) in assay [4] (at 50.0 µM). The growth inhibition in assay [5] (setting [7]) is 5% (inactive) and 46% (inactive); in assay [5] (setting [8]), 19% (inactive) and 99% (active); in assay [5] (at 50.0 µM), 25.2% (inactive) and 75.5% (active); in assay [6] (setting [7]), 4% (inactive) and 87% (active); in assay [6] (setting [8]), 48% (inactive) and 98% (active); in assay [6] (at 50.0 µM), 37% (inactive) and 86.8% (active).

Consider `O=C1NC(=O)c2cc([N+](=O)[O-])ccc21`, for which the growth inhibition in assay [1] (setting [7]) was -9% (inactive); in assay [1] (setting [8]), 12% (inactive); in assay [1] (at 50.0 µM) it was 6.65% (inactive) and 0.9% (inactive); in assay [2] (setting [7]), 0% (inactive); in assay [2] (setting [8]), 4% (inactive); in assay [2] (at 50.0 µM), -21.9% (inactive) and 3.5% (inactive). The growth inhibition was -2% (inactive) in assay [3] (setting [7]); 8% (inactive) in assay [3] (setting [8]); 5.35% (inactive) and 17% (inactive) in assay [3] (at 50.0 µM); -5% (inactive) in assay [4] (setting [7]); -5% (inactive) in assay [4] (setting [8]); -1.95% (inactive) and 55% (inactive) in assay [4] (at 50.0 µM). The growth inhibition in assay [5] (setting [7]) was 0% (inactive); in assay [5] (setting [8]), 13% (inactive); in assay [5] (at 50.0 µM) it was -0.35% (inactive) and 34.4% (inactive); in assay [6] (setting [7]), -4% (inactive); in assay [6] (setting [8]) it was 12% (inactive); in assay [6] (at 50.0 µM), 11.3% (inactive) and -14.6% (inactive).

In the case of `C=C(C)C(=O)Oc1ccc(NC(=O)c2ccccc2)ccc1=O`, the growth inhibition in assay [1] (setting [7]) was 5% (inactive) and -1% (inactive); in assay [1] (setting [8]), 96% (active) and 95% (active); in assay [1] (at 50.0 µM) it was 92.5% (active) and 96.7% (active); in assay [2] (setting [7]), 2% (inactive) and 26% (inactive); in assay [2] (setting [8]), 96% (active); in assay [2] (at 50.0 µM) it was 75.2% (active) and 83.6% (active). The growth inhibition in assay [3] (setting [7]) was 7% (inactive) and 19% (inactive); in assay [3] (setting [8]), 95% (active) and 98% (active); in assay [3] (at 50.0 µM), 96% (active) and 94.3% (active); in assay [4] (setting [7]), -1% (inactive) and 1% (inactive); in assay [4] (setting [8]), 92% (active); in assay [4] (at 50.0 µM), 89.5% (active) and 83.8% (active). The growth inhibition was 5% (inactive) and 0% (inactive) in assay [5] (setting [7]); 94% (active) and 93% (active) in assay [5] (setting [8]); 89.5% (active) and 93% (active) in assay [5] (at 50.0 µM); 13% (inactive) and 6% (inactive) in assay [6] (setting [7]); 98% (active) in assay [6] (setting [8]); 96.8% (active) and 96.6% (active) in assay [6] (at 50.0 µM).

As to `COc1ccc(C2c3cc4c(cc3OC(NNC(N)=O)C2C)OCO4)cc1` (stereo not drawn), the growth inhibition in assay [1] (setting [7]) is -1% (inactive); in assay [1] (setting [8]), 96% (active); in assay [1] (at 50.0 µM), 84.5% (active); in assay [2] (setting [7]), -36% (inactive); in assay [2] (setting [8]), 96% (active); in assay [2] (at 50.0 µM) it was 80.4% (active). For the same compound, the growth inhibition in assay [3] (setting [7]) was -38% (inactive); in assay [3] (setting [8]), 96% (active); in assay [3] (at 50.0 µM), 87.8% (active); in assay [4] (setting [7]) it was -4% (inactive); in assay [4] (setting [8]), 95% (active); in assay [4] (at 50.0 µM), 76% (active). For the same compound, the growth inhibition was -34% (inactive) in assay [5] (setting [7]); 99% (active) in assay [5] (setting [8]); 85.8% (active) in assay [5] (at 50.0 µM); 6% (inactive) in assay [6] (setting [7]); 97% (active) in assay [6] (setting [8]); 85.8% (active) in assay [6] (at 50.0 µM).

For the origin of these results see PubChem BioAssay (NCI).
